A selection: hits, their analogues and other compounds. The true share with any hit is near 3.4%.
FBW7 act: FBW7 E3 ligase activators, primary screen, biochemical, AlphaScreen, human | F-box/WD repeat-containing protein 7 (Homo sapiens), Q969H0 | actives 0.13% (n = 650,000) | normalized activity (activation), % at 26.1 µM | AlphaScreen FBW7–phospho-cyclin E peptide binding, activator screen; in the data active means normalized activity above about 1.9%;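 further: purified mutant Fbw7 with reduced substrate affinity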
Target sequence (Q969H0 whole entry, looked up): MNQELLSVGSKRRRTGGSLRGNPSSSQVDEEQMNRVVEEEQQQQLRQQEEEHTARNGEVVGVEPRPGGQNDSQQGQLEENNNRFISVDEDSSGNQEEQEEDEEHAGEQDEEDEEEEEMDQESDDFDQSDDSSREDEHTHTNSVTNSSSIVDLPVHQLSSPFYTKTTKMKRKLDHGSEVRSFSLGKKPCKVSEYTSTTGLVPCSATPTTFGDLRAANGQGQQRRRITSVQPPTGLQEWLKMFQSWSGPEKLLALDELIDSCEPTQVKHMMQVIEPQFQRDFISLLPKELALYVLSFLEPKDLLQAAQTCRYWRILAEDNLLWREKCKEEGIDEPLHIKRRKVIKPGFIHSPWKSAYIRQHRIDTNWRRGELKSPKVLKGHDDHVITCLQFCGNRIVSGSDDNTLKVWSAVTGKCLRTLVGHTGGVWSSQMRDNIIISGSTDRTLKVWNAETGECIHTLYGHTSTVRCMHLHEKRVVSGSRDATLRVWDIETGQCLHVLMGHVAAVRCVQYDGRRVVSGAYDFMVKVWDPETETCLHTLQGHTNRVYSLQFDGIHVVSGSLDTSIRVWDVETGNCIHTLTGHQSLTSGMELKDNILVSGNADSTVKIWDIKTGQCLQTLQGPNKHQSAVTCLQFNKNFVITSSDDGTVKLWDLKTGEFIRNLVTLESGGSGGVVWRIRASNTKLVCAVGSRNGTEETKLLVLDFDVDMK
MITF primary: MITF inhibitors, primary screen, biochemical, AlphaScreen, human. inhibition, % at 2.6 µM. Microphthalmia-associated transcription factor (Homo sapiens), O75030. actives 0.91% (n = 650,000). AlphaScreen MITF homodimerization, bead proximity signal. AID 1259374, 2018; in the data active means inhibition above about 50%;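 further: 0% = vehicle wells with protein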
GPR151 activ: activators of human GPR151, primary screen, cell-based, PathHunter beta-arrestin, luminescence | G-protein coupled receptor 151 (Homo sapiens), Q8TDV0 | actives 1% (n = 650,000) | activation, % at 11.2 µM | PathHunter beta-arrestin GPR151 cells; in the data active means activation above about 4.9%;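 further: 0% = median of compound wells and 100% = cells with positive control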
TEAD-YAP inh: TEAD-YAP interaction inhibition, primary screen, TEAD-YAP interaction inhibitor project, luminescence, HEK-TIYL cells; actives 1.4% (n = 640,000); inhibition, % at 9.12 µM; AID 1259422, 2018; TEAD-Gal4/YAP UAS-luciferase luminescence; in the data active means inhibition above about 32%;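 further: 0% = median of test compound wells and 100% = reference inhibitor wells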
MITF inh conf: MITF inhibitors, retest of hits, confirmation, biochemical, AlphaScreen, triplicate | shares compounds with MITF primary | AlphaScreen MITF homodimerization, biotin/His-MITF beads | inhibition, % at 2.6 µM | actives 16% (n = 4,700);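 active means inhibition above a cutoff derived from the DMSO control wells, cut at about 28% in these data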;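 further: 0% = MITF dimer wells with DMSO only; inhibitors lower the bead chemiluminescence by keeping MITF from dimerizing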
AS interf DR: AlphaScreen optical interference compounds, dose response, counter-screen, biochemical, HTS. AlphaScreen optical interference counterscreen, cell-free. actives 6% (n = 480). shares compounds with MITF primary. IC50, µM; call rule not given here
AlphaScreen intf2: AlphaScreen optical interference compounds, counter-screen for MITF inhibitor project, biochemical, triplicate; AID 1259376, 2018; inhibition, % at 2.6 µM; shares compounds with MITF primary; actives 7.6% (n = 4,700); LysRS AlphaScreen counterscreen, signal interference;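 active means inhibition above a cutoff derived from the DMSO control wells, cut at about 30% in these data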
An asterisk follows results filed as active; . = no result given.

SMILES | FBW7 act | MITF primary | GPR151 activ | TEAD-YAP inh | MITF inh conf | AlphaScreen intf2 | others
CC1CCC(N2CCN(Cc3cccc([N+](=O)[O-])c3)CC2)CC1 (configuration not stated) | 0 | 60* | 0 | -6 | 2 | 0
CSc1ccc(CN2CCN(C(=O)c3ccc(F)cc3)CC2)cc1 | 1 | 55* | -1 | 44* | 7 | 12
COc1ccc(CNC(=O)CCCc2ccccc2)cc1 | 0 | -19 | -1 | -7 | . | .
COc1ccc(OC)c(CN2CCN(CCCc3ccccc3)CC2)c1 | 0 | 66* | 1 | 0 | 0 | -3
CCOC(=O)c1ccc(Cn2c3ccc(Br)cc3c3nc4ccccc4nc32)o1 | 0 | 10 | -1 | 0 | . | .
CCOc1cc(CN2CCN(Cc3cccnc3)CC2)ccc1OC | 1 | 74* | 0 | 0 | -9 | -1
CCN(CC)CCCNC(=O)c1[nH]c(C)c(C(=O)NC2CCCCC2)c1C | 0 | 90* | -1 | 5 | 16 | 12
CSc1ccc(/C=C2/C(=O)ON=C2c2ccccc2)cc1 | 0 | 38 | 1 | -7 | . | .
O=[N+]([O-])c1cc2c(c(CN(c3ccccc3)S(=O)(=O)c3ccc(F)cc3)c1)OCOC2 | 0 | 7 | 1 | 1 | . | .
O=C(CN1CCC(O)(c2ccccn2)CC1)Nc1cccc(C(F)(F)F)c1 | 1 | 6 | -2 | 8 | . | .
CCN(CC)C(=O)C1CCCN(Cc2sccc2C)C1 (configuration not stated) | 0 | 51* | 1 | 1 | 17 | 13
O=C(O)C1CCN(Cc2ccccn2)CC1 | 0 | -5 | 1 | 0 | . | .
Fc1cccc(F)c1CNCC1NCCc2ccccc21 (configuration not stated) | 0 | 78* | 1 | 8 | -3 | 9
CN1C(=O)/C(=C\c2ccc(O)cc2)OC1=S | 0 | 3 | -1 | 4 | . | .
COc1cccc(CN2CCN(C(=O)c3ccccc3)CC2)c1 | 0 | 60* | 0 | -1 | 8 | 17
O=C(c1ccccc1F)N1CCN(c2ccc(-c3ccccn3)nn2)CC1 | -1 | 119* | 0 | -23 | 110* | 101*
c1cncc(CN2CCN(Cc3ccc4ccccc4c3)CC2)c1 | 0 | 81* | 0 | 14 | 10 | 12
O=C(/C=C/c1ccc(F)cc1)c1ccc(N2CCOCC2)cc1 | 0 | 2 | 1 | -13 | . | .
COc1cc(C(C)=O)ccc1OCCOCCN1CCN(Cc2ccccc2)CC1 | 0 | 87* | 3 | 6 | 5 | 12
C/C(CC(=O)Nc1cccc2ccccc12)=N\NC(=O)Cc1ccc([N+](=O)[O-])cc1[N+](=O)[O-] | 1 | 4 | -1 | -3 | . | .
O=C(CCC(=O)c1ccc(Br)cc1)Nc1cccnc1 | 0 | 5 | -1 | -5 | . | .
COc1cc(S(=O)(=O)Nc2cnc3ccccc3c2)ccc1Cl | 0 | -9 | 3 | -29 | . | .
COc1cccc(CN2CCN(Cc3cccc4ccccc34)CC2)c1 | 0 | 77* | 2 | 2 | -15 | 0
CN(C)CCCN(CCCN(C)C)Cc1cccc2ccccc12 | 0 | 55* | 1 | -10 | -2 | -3
NC1(CO)COC(c2ccncc2)OC1 (configuration not stated) | 0 | 12 | 0 | -1 | . | .
SMILES | FBW7 act | MITF primary | GPR151 activ | TEAD-YAP inh | MITF inh conf | AlphaScreen intf2 | others
Cc1cc(C)cc(OCCNC(=O)c2cccc(Br)c2)c1 | 0 | 1 | 0 | -6 | . | .
CCC(C)NCCOc1ccccc1F (configuration not stated) | 0 | 53* | 0 | -7 | -12 | 1
O=C(O)/C=C/C(=O)Nc1nnc(-c2ccccc2F)s1 | 0 | 6 | 0 | -4 | . | .
COc1cccc2c1OC1(CCN(C(=O)Cc3ccc(F)cc3)CC1)OC2 | 0 | 4 | 2 | 0 | . | .
Cc1ccc(-c2nc(C#N)c(N3CCN(C(=O)c4ccc(Cl)cc4)CC3)o2)cc1 | 0 | 68* | 3 | -5 | -11 | -2
O=C1/C(=C\c2ccco2)CC2CC1C/C(=C/c1ccco1)C2=O | 0 | 52* | -2 | 1 | 17 | -12
COc1ccc(C(=O)NC(CCSC)C(=O)OCc2ccc([N+](=O)[O-])cc2)cc1OC (configuration not stated) | 0 | 5 | 0 | 5 | . | .
COc1ccc(CN2CCN(Cc3cccn3C)CC2)c(OC)c1OC | 0 | 46 | 0 | 1 | . | .
O=C(Nc1nc2ccc(Cl)cc2s1)c1cccc(Oc2ccccc2)c1 | 0 | 74* | 1 | -1 | 1 | 7
CCN(CC)CCNc1nc(-c2cccs2)c(CC(=O)O)s1 | 0 | 79* | 1 | 5 | -9 | 5
C=CCNC(=O)N1CCN(Cc2nc3ccccc3n2Cc2ccccc2)CC1 | 0 | 78* | 2 | -13 | -4 | 14
CN1CCN(CCOc2ccc(C(=O)c3ccccc3)cc2)CC1 | 1 | 81* | 3 | -17 | 3 | 0
CCN1CCC2(CCC(CNC(=O)c3ccco3)O2)CC1 (configuration not stated) | 0 | 20 | -1 | 3 | . | .
CCOC(=O)C1=C(C)Nc2nnnn2C1c1cccc([N+](=O)[O-])c1 (configuration not stated) | 0 | 15 | 1 | 6 | . | .
c1cncc(CN2CCN(Cc3cccnc3)CC2)c1 | 0 | 60* | 0 | 9 | 3 | -1
O=C(COC(=O)c1ccc(O)cc1)NC1CCCCCC1 | 0 | -6 | 1 | -6 | . | .
CCOc1ccccc1OCCN1CCN(Cc2ccccc2)CC1 | 0 | 64* | 2 | 4 | -10 | -5
CC[C@@H](Cn1nc(-c2ccc(F)c(F)c2)ccc1=O)NC(=O)C1CC1 | 0 | 2 | 1 | -4 | . | .
Cc1cccc(NC(=O)CSc2ncc(-c3ccccc3)[nH]2)c1 | 0 | 81* | 2 | -2 | -7 | -1
O=C(c1ccncc1)N1CCN(Cc2cccc(Br)c2)CC1 | 0 | 65* | 1 | 14 | -3 | -3

Screening results deposited in PubChem by The Scripps Research Institute Molecular Screening Center.
